Screens: PubChem BioAssay, several laboratories
In the library only some 1.3% were active in any assay of this set; here they are far more common.
PriA SSB inh: blocks PriA binding to SSB C-terminal tail | AlphaScreen SSBct-PriA binding, biotinylated peptide | inhibition, % at 33 µM | actives 0.6% (n = 430,000) | AID 1272365; in the data active means inhibition mostly above about 37%, no sharp cut-off; inactive means mostly below about 20%
SARS 3CLpro inh: SARS-CoV 3CLpro protease inhibition | actives 0.14% (n = 290,000) | AID 1706 | P0C6X7 | inhibition, % at 6 µM | recombinant SARS-CoV 3CLpro, quenched FRET peptide cleavage; in the data active means inhibition above about 12%
Mtb hypoxia rep: inhibitors of hypoxia-regulated fluorescent reporter in Mycobacterium tuberculosis; actives 0.1% (n = 300,000); fluorescence inhibition, % (no concentration beside the values); M. tuberculosis hypoxia-regulated fluorescent reporter, fluorescence; in the data active means fluorescence inhibition mostly above about 23%, no sharp cut-off; inactive means mostly below about 17%
CCHFV vOTU inh: CCHFV vOTU protease inhibition; actives 0.55% (n = 370,000); Pep-AMC fluorescence; AID 651958; inhibition, % at 11.5 µM; in the data active means inhibition above about 30%
VHR inh abs: DUSP3 (human) phosphatase inhibition | P51452 | recombinant VHR phosphatase, pNPP absorbance | inhibition, % at 13.3 µM | actives 0.52% (n = 290,000) | AID 1654; in the data active means inhibition above about 50%
Target sequence (P51452 whole entry, looked up): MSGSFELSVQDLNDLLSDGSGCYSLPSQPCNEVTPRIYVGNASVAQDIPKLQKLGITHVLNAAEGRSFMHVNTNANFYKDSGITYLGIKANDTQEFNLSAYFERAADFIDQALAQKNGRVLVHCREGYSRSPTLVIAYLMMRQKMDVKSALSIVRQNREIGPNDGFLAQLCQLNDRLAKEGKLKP
A number is an active result; . = inactive; / = no result shown; ! = a repeat was not active.

SMILES	PriA SSB inh	SARS 3CLpro inh	Mtb hypoxia rep	CCHFV vOTU inh	VHR inh abs
CCN1CCN(C(=S)NCCc2ccccc2)CC1	.	.	.	.	56.7
Cc1ccc(NC(=O)Nc2ccno2)cc1	.	.	89	.	.
CSc1ccc(-c2sc(Nc3cccc4ccccc34)n[n+]2-c2ccccc2)cc1	47.2	.	.	.	.
CCC(C(=O)N1CCN(c2ccc(-c3ccncc3)nn2)CC1)c1ccccc1 (stereo not given)	.	/	/	/	/
COc1ccccc1OC(C)C(=O)Nc1ccc2c(c1)OCCO2 (stereo not given)	.	.	.	.	56
CCc1ccc(Nc2n[n+](-c3ccccc3)c(-c3ccc(OC)c(Br)c3)s2)cc1	56.4	.	.	.	.
COCCN1CCCc2ccc(NS(=O)(=O)c3ccc(C(C)(C)C)cc3)cc21	39	/	/	/	/
Cc1ccccc1NC(=O)C1CN(S(=O)(=O)C2CC2)C1	.	/	/	/	/
CCCCCCC/C=N/Nc1nnc(Cc2ccccc2)c(=O)[nH]1	/	.	/	.	53
COc1cccc2sc(N(CCCN(C)C)C(=O)c3ccc(S(=O)(=O)N4CCc5ccccc5C4)cc3)nc12	.	.	.	.	.
CCS(=O)(=O)N1CCc2ccc(NC(=O)C3CC3)cc2C1	.	/	/	/	/
COc1cccc(CNc2ccc3[nH]c(=O)[nH]c3c2)c1OCc1ccccc1Cl	79	.	.	.	.
O=C(O)c1cc2c(cn1)[nH]c1ccccc12	80	.	/	.	.
CN(C)C(=O)N1CCN(c2nc(-c3ccccc3)cs2)CC1	.	.	.	.	53
COc1c(Cl)cc(C(=O)O)cc1Cl	.	/	/	.	/
CN(C)CCCN(C(=O)c1ccc2ccccc2c1)c1nc2cc3c(cc2s1)OCO3	.	.	.	.	.
Cc1cc(NC(=O)c2ccc(CSc3ccccc3)o2)no1	.	/	/	/	/
CC(C)C(C(=O)O)N1C(=O)/C(=C/C=C/c2ccco2)SC1=S (stereo not given)	.	.	.	/	52
CC(C)CC(COCc1ccc(F)cc1)N1CCN(C(=O)c2cccc(C(F)(F)F)c2)CCC1=O (stereo not given)	.	.	.	.	.
CCCCCC(=O)Nc1nc(C)c(-c2csc(Nc3cc(OC)ccc3OC)n2)s1	.	.	.	.	51
Cc1cc(C(=O)N2CC(c3nc(-c4ccsc4)no3)C2)no1	.	/	/	/	/
CC(=O)N(c1ccc(N(C(C)=O)S(=O)(=O)c2ccc3ccccc3c2)cc1)S(=O)(=O)c1ccc2ccccc2c1	.	/	/	/	/
COc1ccc(/C=C2\SC(=S)N(CCCC(=O)Nc3cccc(C(=O)O)c3)C2=O)cc1OC	.	.	.	.	.
Cc1c(Cl)ccc2c(C(N)=O)cc(-c3ccccn3)nc12	.	.	.	.	.
COC(=O)c1ccc(NC(=O)CSc2ccc(N3CCOCC3)nn2)cc1	.	/	/	/	/
SMILES	PriA SSB inh	SARS 3CLpro inh	Mtb hypoxia rep	CCHFV vOTU inh	VHR inh abs
Cc1cc(N2CCCCC2)nc(CNS(=O)(=O)c2cc(C)c(C)cc2C)n1	.	/	/	/	/
COc1cc(OC)cc(C(=O)N(CCCn2ccnc2)c2nc3cc(C)cc(C)c3s2)c1	40	/	/	/	/
Cc1oc2ccc(OCc3ccccc3)cc2c1C(=O)Nc1cccnc1	.	/	/	/	/
CCC1C2CC3C4N(C)c5ccccc5C45CC(C2C5O)N3C1O (stereo not given)	/	/	.	.	/
COc1cc(Br)cc2cc(C(=O)Oc3cccc4cccnc34)c(=O)oc12	89	/	/	/	/
CCOc1ccc(C=NNc2ccc(S(=O)(=O)Nc3ccccc3C(=O)O)cc2[N+](=O)[O-])cc1	.	/	.	/	/
COC(=O)/C(C#N)=C/N(C)C	.	.	.	.	.
CCOc1ccccc1NC(=O)Nc1ccc2c(c1)CN(C(=O)c1ccccc1)CC2	.	/	/	/	/
O=C(CSC1CCCC1)NCc1ccc(C(=O)c2ccsc2)s1	.	/	/	/	/
O=C(/C=C/c1ccccc1)NC(=S)NNC(=O)c1cnccn1	83	.	/	.	.
c1ccc(-c2nc(NC3CCCC3)c3ccccc3n2)nc1	120	/	/	/	/
O=C(Nc1nc(-c2ccccn2)cs1)c1ccncc1	157	/	/	/	/
CCOC(=O)c1c(C)oc2c1c1c(c3ccccc32)OCN(C2CCCCC2)C1	.	/	/	/	/
O=C(Nc1nc(-c2ccccn2)cs1)c1ccccc1[N+](=O)[O-]	105	/	/	/	/
COc1ccc(NC(=O)/C(=C\c2ccc(F)cc2)NC(=O)c2ccco2)cc1	.	.	.	.	56
O=[N+]([O-])c1ccccc1S(=O)(=O)NCC(c1cccc2ccccc12)N1CCOCC1 (stereo not given)	37	/	/	/	/
O=C(CN1C(=O)COc2ccc(Cl)cc21)NCC1CCCO1 (stereo not given)	.	.	.	.	53.5
S=c1[nH]nc(-c2ccccn2)n1N=Cc1cccs1	58	/	.	/	/
CSc1ccc(NC(=O)Cc2cccs2)nn1	.	/	/	/	/
Cc1ccc(CN=C(N)Nc2nc(C)cc(C)n2)cc1	.	.	.	.	57
Cc1c(C(=O)O)nnn1-c1cccc2ncccc12	.	/	/	/	/
COc1ccc(Cl)cc1NC(=O)C(=O)NCC(c1cccc2ccccc12)N1CCCC1 (stereo not given)	.	/	/	/	/
COc1ccc(-c2nc(CN3CCC(C(=O)N4CCOCC4)CC3)c(C)o2)cc1C	.	.	.	.	56.8
COc1ccc(NC(=O)c2ccc(N3CCC(OC)C3)cc2)cc1Cl (stereo not given)	.	/	/	/	/
CCOC(=O)c1c(NC(=O)c2noc(C)c2[N+](=O)[O-])sc(C(C)=O)c1C	59	.	.	.	.
SMILES	PriA SSB inh	SARS 3CLpro inh	Mtb hypoxia rep	CCHFV vOTU inh	VHR inh abs
Cc1ccc(NC(=O)C2CCCN(S(=O)(=O)c3ccc4[nH]c(=O)ccc4c3)C2)cc1C (stereo not given)	.	.	/	.	.
CCOC(=O)c1cc(-c2ccc(N)cc2)sc1N	50	.	.	.	.
COc1ccc(S(=O)(=O)C(CNC(=O)c2cccs2)c2cccs2)cc1 (stereo not given)	.	/	/	/	/
COCCN1CCCc2ccc(NS(=O)(=O)c3ccccc3Cl)cc21	.	/	/	/	/
O=c1cc2c(nn1Cc1cccc(Cl)c1)-c1ccccc1CC2	.	.	/	.	.
CCCC(=O)Nc1ccc2c(c1)CN(C(C)=O)CC2	.	/	/	/	/
CCOc1cccc2sc(N(CCN(C)C)C(=O)c3cc4ccccc4cc3OC)nc12	.	.	.	.	.
O=C(CCc1ccc(-c2ccccc2)o1)Nc1ccccc1[N+](=O)[O-]	84	/	/	/	/
C[C@H](NC(=O)[C@@H]1Cc2ccccc2CN1)C(=O)NC1CCCCC1	.	.	.	.	53
COC1=C(Nc2ccc(OC)cc2)C(=O)C(OC)=C(Nc2ccc(OC)cc2)C1=O	.	/	.	.	/
CCOC(=O)c1c(N=Cc2cc([N+](=O)[O-])ccc2O)sc(C)c1C	.	/	.	/	/
CN(C)C(CNS(=O)(=O)c1cccc([N+](=O)[O-])c1)c1cccs1 (stereo not given)	.	/	/	/	/
O=[N+]([O-])c1cccnc1Sc1ccc(F)cc1	42	/	.	.	/
COc1cccc(CN(C)C(=O)c2ccc(COc3ccc(Cl)cc3)cc2)c1OC	.	.	.	.	58
O=C(Nc1c[nH]c(=O)[nH]c1=O)c1cccc([N+](=O)[O-])c1	.	.	.	.	56
